Results filed as inconclusive are left out. The source made the active and inactive calls. Unless noted, calls come from the whole dose curve; as a rule, active = well fitted inhibition curve with a large enough effect; inconclusive = small, poorly fitted or top-dose-only effect; inactive = flat fitted curve, though single readings scatter.
What was measured:
CRL-7250 = normal cell line; assay: qHTS assay to identify novel small-molecules to repurpose for Merkel cell carcinoma treatment (AID 1296009); conditions: MCC and control cell lines, CellTiter-Glo viability, 72 h; series mostly up to 92 µM; note: nearly all actives have a fitted effect of over 60% in size
How it was run: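 Viability readout: ATP luminescence (CellTiter-Glo) after 72 hr drug exposure at 37 degree celsius. Dose-response format was 8 points for NPC and 11 points for MIPE; data normalized to in-plate controls.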

[1] = qHTS for Inhibitors of the Functional Ribonucleoprotein Complex (vRNP) of Lassa (LASV) Arenavirus: LASV Primary Screen - GLuc reporter signal (AID 1347082; calls by dose curve; tested in HEK293 reporter line; note: nearly all actives have a fitted effect of over 60% in size)
[2] = qHTS for Inhibitors of the Functional Ribonucleoprotein Complex (vRNP) of Lassa (LASV) Arenavirus: Viability assay - alamar blue signal for LASV Primary Screen (AID 1347083; calls by dose curve; tested in HEK293 reporter line; note: nearly all actives have a fitted effect of over 80% in size)
[3] = qHTS for Inhibitors of the Functional Ribonucleoprotein Complex (vRNP) of Lymphocytic Choriomeningitis Arenaviruses (LCMV): Viability assay - alamar blue signal for LCMV Primary Screen (AID 1347085; calls by dose curve; tested in HEK293 reporter line; note: nearly all actives have a fitted effect of over 80% in size)
[4] = molecular target: Nucleoprotein (Lymphocytic choriomeningitis virus (strain Armstrong)) (UniProt P09992); assay: qHTS for Inhibitors of the Functional Ribonucleoprotein Complex (vRNP) of Lymphocytic Choriomeningitis Arenaviruses (LCMV): LCMV Primary Screen - GLuc reporter signal (AID 1347086; calls by dose curve; note: nearly all actives have a fitted effect of over 70% in size)

Measured: Potency

Sequence of Nucleoprotein (Lymphocytic choriomeningitis virus (strain Armstrong)) (P09992 whole entry, looked up): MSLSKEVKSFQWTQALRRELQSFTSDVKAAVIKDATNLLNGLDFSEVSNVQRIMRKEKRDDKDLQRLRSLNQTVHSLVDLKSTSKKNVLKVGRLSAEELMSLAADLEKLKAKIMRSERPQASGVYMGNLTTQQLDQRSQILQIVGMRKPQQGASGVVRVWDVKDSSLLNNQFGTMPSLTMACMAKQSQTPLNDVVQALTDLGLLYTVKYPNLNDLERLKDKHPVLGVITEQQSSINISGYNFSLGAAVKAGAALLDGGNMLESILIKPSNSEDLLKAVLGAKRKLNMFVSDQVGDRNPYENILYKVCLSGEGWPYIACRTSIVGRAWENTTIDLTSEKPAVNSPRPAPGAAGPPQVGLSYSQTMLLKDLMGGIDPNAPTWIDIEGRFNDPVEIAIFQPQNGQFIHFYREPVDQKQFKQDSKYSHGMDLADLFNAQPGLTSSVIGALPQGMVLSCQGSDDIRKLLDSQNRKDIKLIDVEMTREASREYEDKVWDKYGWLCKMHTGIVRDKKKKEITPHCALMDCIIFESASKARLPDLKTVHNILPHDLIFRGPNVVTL

CC(=O)OC1C(O)C(C)=C(CCC(C)CC(=O)O)C2(C)CCCC(C)(C)C12 (configuration not stated)
inactive: CRL-7250

COC1CC(=O)C23C(=O)NC(CC(C)C)C2C(C)C(C)=CC3/C=C(\C)CCC1O (configuration not stated)
inactive: CRL-7250

CC(=O)O[C@]1(C(C)=O)CC[C@H]2[C@@H]3C=C(C)C4=CC(=O)CC[C@]4(C)[C@@H]3CC[C@@]21C
inactive: all assays above

CCNC(=O)Nc1ccc(Oc2ncnc(N)c2C=NOC)cc1Cl
inactive: all assays above

Cc1nc2ccc(CN(C)c3ccc(C(=O)NC(CCC(=O)O)C(=O)O)s3)cc2c(=O)[nH]1 (configuration not stated)
inactive: CRL-7250

CC(C)C1(O)NC(=O)C(CC2(O)c3ccccc3N3C(=O)C(C)(C)NC32)n2c1nc1ccccc1c2=O (configuration not stated)
inactive: CRL-7250

CN(C)CCOc1ccc(-c2nc(-c3ccc4c(c3)CCC4=NO)c(-c3ccncc3)[nH]2)cc1
inactive: all assays above

C/C(=C\CCC(C)CCO)C(=O)O[C@@H]1[C@@H](O)[C@H](OC2OC=C(C(=O)O)C3CCC(C)(O)C23)O[C@H](CO)[C@H]1O (some centres not stated)
inactive: CRL-7250

CC(=O)O[C@H]1C[C@@]2(C)[C@@H](C[C@@H](O)[C@H]3[C@@]4(C)CC[C@@H](O)[C@@H](C)[C@@H]4CC[C@@]32C)/C1=C(\CCC=C(C)C)C(=O)O
inactive: CRL-7250

O=C(NNC(=O)c1ccc(CNS(=O)(=O)c2ccc(F)c(Cl)c2)cc1)c1ccccc1
inactive: all assays above

COc1ccc(-c2coc3cc(O)ccc3c2=O)cc1
inactive: all assays above

O=C1Nc2ccc(I)cc2C1=Cc1cc(Br)c(O)c(Br)c1
inactive: all assays above

Cn1nccc1-c1ccccc1Oc1ccc(S(=O)(=O)Nc2nccs2)cc1C#N
inactive: CRL-7250

CC(C)(Cc1ccc2ccccc2c1)NC[C@@H](O)COc1cccc(Cl)c1C#N
inactive: all assays above

COc1cc([C@H]2Oc3cc([C@H]4Oc5cc(O)cc(O)c5C(=O)[C@H]4O)ccc3O[C@H]2CO)ccc1O
inactive: all assays above
